From PubChem BioAssay AID1053175 (ICCB-Longwood Screening Facility, Harvard Medical School, 2014) come the findings set out here.

Where “and” joins values, the source holds several entries; their conditions need not be identical. Equal values may be shown once. About 700 (0.21%) of roughly 330,000 compounds were called active.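 The calls were made as follows: active = OD600 absorbance below the run mean of sample wells minus 3.6 SD, in any replicate (cut at about 0.56 in these data); inactive = the rest.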 Shown is part of a subset that was picked to be rich in actives. More than one record can exist for a structure, and the calls need not agree.

The nature of this assay: E. coli growth inhibition, primary screen, OD600 (AID 1053175). Conditions: Escherichia coli growth, OD600, 23 h; stronger effect = lower value.
As to `Cc1ccc(C(=O)NN=Cc2c[nH]c3ccccc23)o1`, the OD600 absorbance is 0.69 (inactive). As to `CCN=c1scc(C)n1N=Cc1ccsc1`, the OD600 absorbance was 0.697 (inactive).

For `Cc1ccc(CN2CCN(CC(=O)NN=Cc3ccc(C)o3)CC2)cc1`, the OD600 absorbance was 0.613 (inactive). `O=C(O)CC1c2cc(F)ccc2S(=O)(=O)N1Cc1ccccc1` (configuration not stated): the OD600 absorbance is 0.672 (inactive). For `C=CCc1cc(C)ccc1OCCCn1ccnc1`, the OD600 absorbance is 0.666 (inactive).

Turning to `Cc1ccc(-c2nn(-c3ccccc3)cc2C(=O)NC2CCC(O)CC2)cc1` (configuration not stated), the OD600 absorbance was 0.658 (inactive). Take `CS(=O)(=O)N(CC(=O)Nc1ccc(Cl)c(Cl)c1)C1CCCCC1`: the OD600 absorbance was 0.703 (inactive). `O=C(C=Cc1ccccc1)NCCSCc1ccccc1Cl`: the OD600 absorbance was 0.63 (inactive). On to `Cc1cccc(NC(=S)Nc2ccc3cn[nH]c3c2)c1`, for which the OD600 absorbance is 0.655 (inactive). As to `CC(=NNC(=O)c1c[nH]c2ccccc12)c1ccccn1`, the OD600 absorbance is 0.586 (inactive). Turning to `COc1cccc(C=NNc2nc3ccccc3n3cnnc23)c1`, the OD600 absorbance was 0.749 (inactive).

Take `CC(C)=CCC[C@](C)(OC1OC(COC2OCC(O)C(O)C2O)C(O)C(O)C1O)C1CC[C@]2(C)C1C(O)CC1[C@@]3(C)CCC(OC4OC(CO)C(O)C(O)C4O)C(C)(C)C3CC[C@]12C` (some centres not stated): the OD600 absorbance was 0.621 (inactive). Turning to `CCOC1OC(C(=O)N2CCN(Cc3ccc4c(c3)OCO4)CC2)=CC(c2ccc(Br)cc2)C1CCCO` (configuration not stated), the OD600 absorbance was 0.677 (inactive) and 0.735 (inactive). As for `CC(C=NNC(=O)c1ccc2c(c1)OCO2)c1ccccc1` (configuration not stated), the OD600 absorbance was 0.695 (inactive). Take `CC(C)(C)C(=O)C=c1[nH]c(=O)c(=Cc2ccccc2F)s1`: the OD600 absorbance was 0.718 (inactive).

For `C#CCNC(=O)C1=CC(c2coc3ccccc3c2=O)CC(OCc2ccc(CO)cc2)O1` (configuration not stated), the OD600 absorbance is 0.691 (inactive) and 0.72 (inactive). In the case of `C=C[C@]1(C)CC(OC(=O)CSCCN(CC)CC)[C@]2(C)C(C)CC[C@]3(CCC(=O)C32)C(C)C1O` (some centres not stated), the OD600 absorbance was 0.499 (inactive) and 0.432 (active). Consider `CCCOc1ccc(CNC(=S)NN=Cc2ccc([N+](=O)[O-])cc2)cc1`, for which the OD600 absorbance is 0.66 (inactive). For `CC(C)(C)NC(=O)CCN(N=Cc1ccccc1F)C1=NS(=O)(=O)c2ccccc21` the value was 0.627 (inactive); for `O=C(Nc1nnc(C2COc3ccccc3O2)o1)c1ccc(F)cc1` (configuration not stated), 0.346 (active). In the case of `OCC1(CCOc2ccccc2)CCN(Cc2cn[nH]c2-c2ccccc2)CC1`, the OD600 absorbance is 0.675 (inactive).

With `Cc1cccc(NC(=S)Nc2ccc(Cl)c(Cl)c2)c1`, the OD600 absorbance was 0.495 (active). The figure for `O=C(NN=Cc1ccc(O)cc1)c1ccc(COc2cc(Cl)ccc2Cl)o1` is 0.778 (inactive); for `Cc1cc(C)c(C)c(OCC(=O)ON=C(N)c2ccccn2)c1` it is 0.733 (inactive). For `COc1cccc(C=NNC(=O)CSc2cccc3cccnc23)c1` the value was 0.635 (inactive).

As to `CCNC(=S)NN=C(C)c1cc2ccccc2o1`, the OD600 absorbance was 0.669 (inactive). As to `CC(=NNC(=O)c1ccccc1[N+](=O)[O-])c1c(O)cc(C)oc1=O`, the OD600 absorbance was 0.635 (inactive). In the case of `O=C(O)c1cc(O)c2c(c1)C(C1c3cc(C(=O)O)cc(O)c3C(=O)c3c(OC4OC(CO)C(O)C(O)C4O)cccc31)c1cccc(OC3OC(CO)C(O)C(O)C3O)c1C2=O` (configuration not stated), the OD600 absorbance is 0.667 (inactive).

In the case of `O=C(NN=Cc1c[nH]c2ccccc12)c1ccc(O)c(O)c1`, the OD600 absorbance was 0.695 (inactive).

On to `O=C(CCNS(=O)(=O)c1ccc(Br)cc1)NCC1CCCO1` (configuration not stated), for which the OD600 absorbance was 0.66 (inactive). Turning to `CC(C)(C)N1C(=O)C2C(c3ccc(Br)cc3)N3C(=O)N(c4ccccc4)C(=O)[C@@]3(Cc3ccccc3)C2C1=O` (some centres not stated), the OD600 absorbance is 0.71 (inactive). For `CCc1ccc(C=NNC(=O)Cc2ccc(OC)c(OC)c2)s1` the value was 0.627 (inactive). With `CCc1noc(C)c1C(=O)NNC(=O)c1ccc(F)cc1`, the OD600 absorbance is 0.692 (inactive). For `Cc1c(Cl)cccc1NC(=S)N(Cc1ccccc1)Cc1cccnc1` the value was 0.58 (active); for `COc1ccc(C(=O)NN=Cc2ccc(OC)c(CN3CCCc4ccccc43)c2)cc1`, 0.733 (inactive); for `O=C(Nc1cc(Cl)cc(Cl)c1)C(NCCCO)c1ccccc1` (configuration not stated), 0.697 (inactive).

Turning to `COc1cc(C=NNC(=O)c2ccc3c(c2)OCCO3)cc(Br)c1O`, the OD600 absorbance is 0.712 (inactive). With `CCOc1ccc(Br)cc1C(=O)NN=Cc1c[nH]c2ccccc12`, the OD600 absorbance is 0.686 (inactive). On to `CC=C(C)C(=O)NCCN1C2=NCC(C)N2CC1Cc1ccc(O)cc1` (configuration not stated), for which the OD600 absorbance is 0.694 (inactive). `CC(NC(=O)COc1ccc(C=NNC(=O)C(=O)Nc2ccccc2Br)cc1)c1ccccc1` (configuration not stated): the OD600 absorbance was 0.788 (inactive). `CC(C(=O)N1CCNCC1)n1cc(CCC(=O)O)nn1` (configuration not stated): the OD600 absorbance is 0.694 (inactive). For `CCNS(=O)(=O)c1ccc(NC(=O)Nc2cccc(C(F)(F)F)c2)cc1` the value was 0.51 (active); for `COC(=O)c1cccc(C23CC4(C2)C(CN(CC2CCCCC2)C4c2ccccc2)C3c2ccccc2)c1` (configuration not stated), 0.699 (inactive); for `CC(=O)Oc1ccc(C(C)=NN2CCN(Cc3ccc(Cl)cc3)CC2)cc1`, 0.707 (inactive). Consider `CCOc1ccccc1C(=O)NN=Cc1coc2ccc(Cl)cc2c1=O`, for which the OD600 absorbance was 0.656 (inactive). For the compound `CSc1nsc(NC(=O)Nc2ccccc2)n1`, the OD600 absorbance was 0.445 (active).

As to `O=Cc1c(Nc2ccccc2Cl)nc2ccccn2c1=O`, the OD600 absorbance was 0.678 (inactive). For `CCNC(=S)N1CCN(C(=O)c2ccco2)CC1` the value was 0.73 (inactive); for `CCc1ccc(-c2nn(-c3ccccc3C)cc2C(=O)N2CCN(C3CCS(=O)(=O)C3)CC2)cc1` (configuration not stated), 0.66 (inactive); for `Cc1nn(-c2ccccc2)c(C)c1C=Nn1c(-c2ccccc2Br)n[nH]c1=S`, 0.624 (inactive). Turning to `COC(=O)NN=Cc1c[nH]c2ccccc12`, the OD600 absorbance is 0.738 (inactive). Regarding `CCCC(O)c1cc2cc(OC)c(OC)cc2c(=O)o1` (configuration not stated), the OD600 absorbance was 0.667 (inactive). In the case of `CN1CCN(CCC(=O)NN=Cc2cc([N+](=O)[O-])ccc2O)CC1`, the OD600 absorbance was 0.633 (inactive). Regarding `C[C@@]12C(=O)Nc3cc(Cl)ccc3C(=O)N1C1c3cc(Cl)ccc3OCC1C2c1ccccc1` (some centres not stated), the OD600 absorbance was 0.696 (inactive).

For `O=C(O)C1=CC(c2ccc(Br)cc2)CC(OCc2ccc(CO)cc2)O1` (configuration not stated), the OD600 absorbance is 0.678 (inactive) and 0.676 (inactive). In the case of `CC(=NNC(=O)C1CC1)c1ccc(NC(=O)c2ccc(Br)o2)cc1`, the OD600 absorbance was 0.697 (inactive). On to `Fc1cccc(CCN2CCNCC2Cc2ccccc2)c1` (configuration not stated), for which the OD600 absorbance was 0.658 (inactive).
